Reference: PubChem BioAssay
The source made the active and inactive calls.

Columns and labels:
[1] = optical density shifts of acrAB sulA E. coli – strain DRC41, OD650, 48 h, E. coli filamentation inducer project, primary screen (AID 1152); details: higher = more signal, called active from +8 up or from −8 down;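 note: E. coli MC1000 strain DRC41 lacking acrAB efflux pump and sulA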
[2] = probe aLefty1 binding on compound microarray – biochemical, small-molecule microarray, 635/667 nm fluorescence, primary screen (AID 1153); details: higher = more signal;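 note: score merges spot fluorescence with signal-to-noise ratio from the scanned slide images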
[3] = plasmodial surface anion channel blockers, osmotic lysis – cell-based, P. falciparum Indochina, OD700, 1 h, primary screen (AID 1154); details: P. falciparum Indochina infected RBC osmotic lysis, higher = more signal, called active from +8 up or from −8 down
[4] = plasmodial surface anion channel blockers, osmotic lysis – cell-based, P. falciparum Indochina, OD700, 2 h, primary screen (AID 1155);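 note: lysis reports solute entry through the parasite surface anion channel PSAC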; details: P. falciparum Indochina infected erythrocytes, higher = more signal, called active from +8 up or from −8 down
[5] = changes in parasitized red cell lysis, either direction – P. falciparum Indochina, OD700, 3 h, PSAC antagonist project, primary screen (AID 1156); details: P. falciparum-infected erythrocytes, osmotic lysis, higher = more signal, called active from +8 up or from −8 down
[6] = plasmodial surface anion channel blockers, osmotic lysis – cell-based, P. falciparum Indochina, OD700, 18 h, primary screen (AID 1157); details: P. falciparum Indochina infected erythrocytes, osmotic lysis OD700, 18 h; higher = more signal, called active from +8 up or from −8 down
[7] = S6 kinase pathway phospho-S6 level changes – cell-based, A549, cytoblot, luminescence, serum-stimulated, primary screen (AID 1158); details: 5 h, higher = more signal;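 note: serum-stimulated A549 lung adenocarcinoma cells; signal is phosphorylated S6 detected by cytoblot immunostaining with HRP secondary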
[8] = target: NADPH oxidase 2 (Homo sapiens) (UniProt P04839); experiment: compounds shifting NOX2 Amplex Red fluorescence – cell-based, HEK293-NOX2, PMA-stimulated, NOX inhibitor project, primary screen (AID 1159); details: 45 min, higher = more signal, called active from +8 up or from −8 down; note: test concentration not given here
Sequence of NADPH oxidase 2 (Homo sapiens) (P04839 whole entry, looked up): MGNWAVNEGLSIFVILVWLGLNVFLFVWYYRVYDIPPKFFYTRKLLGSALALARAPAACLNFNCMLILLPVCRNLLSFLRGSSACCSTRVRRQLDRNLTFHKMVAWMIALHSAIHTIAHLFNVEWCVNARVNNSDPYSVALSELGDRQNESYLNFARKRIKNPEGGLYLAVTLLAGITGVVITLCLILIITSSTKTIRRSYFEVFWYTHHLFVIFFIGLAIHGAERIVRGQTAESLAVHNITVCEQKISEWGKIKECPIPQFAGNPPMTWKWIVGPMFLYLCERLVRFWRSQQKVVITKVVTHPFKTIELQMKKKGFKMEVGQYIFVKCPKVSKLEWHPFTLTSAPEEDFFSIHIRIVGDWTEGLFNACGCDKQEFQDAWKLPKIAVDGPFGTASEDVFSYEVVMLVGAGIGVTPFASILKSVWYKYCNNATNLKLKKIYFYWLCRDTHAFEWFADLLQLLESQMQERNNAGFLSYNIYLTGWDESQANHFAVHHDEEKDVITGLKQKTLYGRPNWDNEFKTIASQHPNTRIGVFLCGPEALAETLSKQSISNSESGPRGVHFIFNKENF

[9] = target: NADPH oxidase 4 (Homo sapiens) (UniProt Q9NPH5); experiment: compounds shifting NOX4 Amplex Red fluorescence – cell-based, HEK293-NOX4, tetracycline-induced, NOX inhibitor project, primary screen (AID 1160); details: HEK293-NOX4, Amplex Red H2O2 fluorescence, 45 min; higher = more signal, called active from +8 up or from −8 down
Sequence of NADPH oxidase 4 (Homo sapiens) (Q9NPH5 whole entry, looked up): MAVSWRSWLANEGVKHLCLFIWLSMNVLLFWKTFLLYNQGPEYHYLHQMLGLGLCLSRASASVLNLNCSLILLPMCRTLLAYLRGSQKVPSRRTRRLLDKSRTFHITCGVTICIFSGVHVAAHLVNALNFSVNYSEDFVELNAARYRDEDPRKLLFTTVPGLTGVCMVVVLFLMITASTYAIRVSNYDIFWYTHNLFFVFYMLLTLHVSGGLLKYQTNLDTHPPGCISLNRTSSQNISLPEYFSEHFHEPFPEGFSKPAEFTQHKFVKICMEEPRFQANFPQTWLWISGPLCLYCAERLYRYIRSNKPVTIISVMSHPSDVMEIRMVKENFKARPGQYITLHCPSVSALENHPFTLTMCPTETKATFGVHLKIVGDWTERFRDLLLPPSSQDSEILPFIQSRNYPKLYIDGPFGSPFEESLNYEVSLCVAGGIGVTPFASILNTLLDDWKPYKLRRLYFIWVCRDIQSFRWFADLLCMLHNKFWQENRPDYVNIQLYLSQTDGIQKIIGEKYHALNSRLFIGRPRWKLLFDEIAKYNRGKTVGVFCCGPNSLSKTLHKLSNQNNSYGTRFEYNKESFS

[10] = target: NADPH oxidase 5 (Homo sapiens) (UniProt Q96PH1); experiment: compounds shifting NOX5 Amplex Red fluorescence – cell-based, HEK293-NOX5, NOX inhibitor project, primary screen (AID 1161); details: HEK293-NOX5, ionomycin, 45 min, higher = more signal
Sequence of NADPH oxidase 5 (Homo sapiens) (Q96PH1 whole entry, looked up): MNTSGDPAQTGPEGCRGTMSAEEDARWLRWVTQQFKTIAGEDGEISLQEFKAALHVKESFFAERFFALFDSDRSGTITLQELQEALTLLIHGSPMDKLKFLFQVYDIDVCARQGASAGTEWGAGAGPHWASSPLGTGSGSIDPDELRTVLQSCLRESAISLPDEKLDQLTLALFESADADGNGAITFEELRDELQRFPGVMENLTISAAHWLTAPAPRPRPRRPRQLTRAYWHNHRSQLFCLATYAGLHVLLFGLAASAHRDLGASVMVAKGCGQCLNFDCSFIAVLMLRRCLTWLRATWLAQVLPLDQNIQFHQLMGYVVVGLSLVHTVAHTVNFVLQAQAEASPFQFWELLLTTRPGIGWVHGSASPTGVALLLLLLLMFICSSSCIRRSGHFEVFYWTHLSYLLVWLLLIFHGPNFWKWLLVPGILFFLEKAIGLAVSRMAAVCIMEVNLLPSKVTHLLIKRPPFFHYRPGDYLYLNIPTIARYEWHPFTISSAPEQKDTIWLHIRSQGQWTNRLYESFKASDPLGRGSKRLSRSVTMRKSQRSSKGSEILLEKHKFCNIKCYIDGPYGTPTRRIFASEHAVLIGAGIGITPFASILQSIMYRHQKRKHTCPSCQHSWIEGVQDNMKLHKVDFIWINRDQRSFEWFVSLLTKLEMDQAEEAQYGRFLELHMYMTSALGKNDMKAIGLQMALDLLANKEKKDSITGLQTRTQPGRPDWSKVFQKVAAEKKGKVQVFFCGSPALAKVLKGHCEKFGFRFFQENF

| Structure (SMILES) | z-score [1] | composite z-score [2] | z-score [3] | z-score [4] | z-score [5] | z-score [6] | z-score [7] | z-score [8] | z-score [9] | z-score [10] |
| --- | --- | --- | --- | --- | --- | --- | --- | --- | --- | --- |
| C[C@]1(C(=O)NCc2ccccc2)c2ccccc2C(=O)N(Cc2cc(F)cc(C(F)(F)F)c2)[C@H]1c1ccc(CO)cc1 | 0.537 (inactive) | -0.101 | 5.2 (inactive) | 1.01 (inactive) | 1.12 (inactive) | 0.38 (inactive) | -0.239 | -1.29 (inactive) | 0.26 (inactive) | -0.151 |
| COC(=O)[C@@]1(Cc2ccccc2)N=C(c2ccc(OCCCO)cc2)O[C@H]1c1ccccc1N=[N+]=[N-] | 0.388 (inactive) | 0.129 | 29.2 (active) | 24.1 (active) | 1.79 (inactive) | 5.76 (inactive) | 0.661 | -2.01 (inactive) | 0.373 (inactive) | -1.06 |
| CN1C=C(C(=O)OCCS(C)(=O)=O)C(C(=O)OCCS(C)(=O)=O)=CC(CCCO)=CC1C1CC1 (stereo not given) | 1.07 (inactive) | 0.026 | 1.43 (inactive) | 0.63 (inactive) | 0.483 (inactive) | 0.16 (inactive) | 0.471 | -2.51 (inactive) | -1.07 (inactive) | -1.38 |
| C=C(COC)/C(=C/C[C@H](OC(=O)c1ccncc1)c1cccc(OCCO)c1)c1cc(C(=O)OC)ccc1OC | 0.395 (inactive) | 0.132 | 13.5 (active) | 2.26 (inactive) | 2.48 (inactive) | 0.773 (inactive) | -0.625 | 0.32 (inactive) | 0.00792 (inactive) | -1.51 |
| O=C1OCC=C[C@H]2OC34C=CCN(c5ccc6ccccc6c5)C(=O)[C@H]3N(CCCO)C(=O)[C@@H]4[C@@H]12 (stereo not given in full) | 0.392 (inactive) | 0.251 | 0.638 (inactive) | -0.0892 (inactive) | 0.572 (inactive) | -1.56 (inactive) | 1.28 | 1.09 (inactive) | -0.0483 (inactive) | 0.904 |
| COc1ccc(C(=O)Nc2cccc(CN3C(=O)[C@]4(O[C@H](CC(=O)N5CCC[C@H]5CO)[C@@H]([Si](C)(C)c5ccc(OC)cc5)[C@@H]4C)c4ccccc43)c2)cc1 | 0.0295 (inactive) | -0.012 | 4.29 (inactive) | 1.45 (inactive) | -0.546 (inactive) | 0.451 (inactive) | 1.97 | 2.73 (inactive) | 1.65 (inactive) | 4.27 |
| COc1ccc(C(O)C2C=CC3C(=O)N(C)C(=O)C3N2Nc2ccccc2)cc1OCc1ccccc1 (stereo not given) | -1.69 (inactive) | 0.0451 | 1.68 (inactive) | 1.36 (inactive) | 0.272 (inactive) | 1.1 (inactive) | -1.17 | -1.25 (inactive) | -4.36 (inactive) | -2.57 |
| CCOC(=O)C[C@H]1[C@H](OC(=O)Cc2ccc3c(c2)OCO3)[C@@H](NC(=O)C2CCCCC2)c2cc(OCCCO)ccc2N1C(=O)Cc1ccc(OC)cc1 | 2.31 (inactive) | 0.405 | 5.77 (inactive) | -0.54 (inactive) | -1.21 (inactive) | -0.911 (inactive) | 1.97 | -0.00495 (inactive) | 1.07 (inactive) | 0.297 |
| COc1ccc(C#Cc2ccc3c(c2)[C@]2(C(=O)N3)[C@H](C(=O)NC[C@H](O)c3ccccc3)[C@H]3C(=O)O[C@H](c4ccccc4)[C@H](c4ccccc4)N3[C@@H]2c2ccc(OCCO)cc2)cc1 | -0.877 (inactive) | 0.0711 | 2.93 (inactive) | 1.97 (inactive) | -0.0845 (inactive) | 1.52 (inactive) | -0.321 | 1.4 (inactive) | -1.22 (inactive) | 0.636 |
| CC(C)N1C(=O)C[C@@](C(=O)NCc2ccccc2)(c2ccc([N+](=O)[O-])cc2)[C@H]1c1ccc(CO)cc1 | 1.05 (inactive) | -0.409 | 1.58 (inactive) | -0.273 (inactive) | 1.03 (inactive) | 0.449 (inactive) | -0.081 | -0.85 (inactive) | -0.235 (inactive) | -1.72 |
| COCCOC(=O)N1C(=O)[C@@]2(c3cc(C#CC4=CCCCC4)ccc31)[C@H](C(=O)NC[C@H](O)c1ccccc1)[C@H]1C(=O)O[C@H](c3ccccc3)[C@H](c3ccccc3)N1[C@@H]2c1ccc(O)cc1 | 1.8 (inactive) | 0.265 | 0.602 (inactive) | 0.793 (inactive) | 0.0873 (inactive) | 0.554 (inactive) | -0.176 | 1.2 (inactive) | 0.349 (inactive) | 1.22 |
| COCCOC(=O)N1C(=O)[C@@]2(c3cc(C#CCCO)ccc31)[C@H](c1ccccc1OCCO)N1[C@H](c3ccccc3)[C@H](c3ccccc3)OC(=O)[C@H]1[C@@H]2C(=O)N1CCN(c2ncccn2)CC1 | -0.33 (inactive) | 0.85 | 2.52 (inactive) | 1.32 (inactive) | -0.293 (inactive) | 0.708 (inactive) | -0.262 | 1.22 (inactive) | 1.05 (inactive) | 1.16 |
| O=c1cccc(C=Cc2ccccc2)o1 | 0.465 (inactive) | -0.29 | 2.92 (inactive) | 0.88 (inactive) | 0.488 (inactive) | 0.931 (inactive) | -0.39 | 0.165 (inactive) | -0.562 (inactive) | -0.0341 |
